Assay [1] concerns the target T1, Serine/threonine-protein kinase TBK1 (Homo sapiens) (UniProt Q9UHD2).
T1 sequence (whole entry): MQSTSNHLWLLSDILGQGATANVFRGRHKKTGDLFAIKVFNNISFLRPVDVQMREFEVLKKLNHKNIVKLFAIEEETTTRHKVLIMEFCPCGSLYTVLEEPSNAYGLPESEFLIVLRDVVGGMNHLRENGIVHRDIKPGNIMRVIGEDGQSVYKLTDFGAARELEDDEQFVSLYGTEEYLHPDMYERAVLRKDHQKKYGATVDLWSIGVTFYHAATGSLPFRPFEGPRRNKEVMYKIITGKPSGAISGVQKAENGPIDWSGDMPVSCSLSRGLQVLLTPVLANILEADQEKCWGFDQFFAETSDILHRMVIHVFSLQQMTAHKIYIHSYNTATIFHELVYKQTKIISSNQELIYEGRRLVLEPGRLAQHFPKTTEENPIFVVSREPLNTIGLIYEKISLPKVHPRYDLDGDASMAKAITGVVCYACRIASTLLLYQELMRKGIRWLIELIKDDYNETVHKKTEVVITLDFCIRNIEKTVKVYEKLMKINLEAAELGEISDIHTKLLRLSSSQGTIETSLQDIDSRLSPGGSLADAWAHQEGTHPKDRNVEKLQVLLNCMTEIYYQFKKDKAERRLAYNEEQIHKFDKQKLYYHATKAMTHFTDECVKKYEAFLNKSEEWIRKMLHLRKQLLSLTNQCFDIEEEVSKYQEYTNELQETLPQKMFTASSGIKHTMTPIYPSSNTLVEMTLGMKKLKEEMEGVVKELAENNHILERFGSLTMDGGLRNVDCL
As to conditions: at 1 µM.

Assay [2] deals with T1, Serine/threonine-protein kinase TBK1 (Homo sapiens). As to conditions: at 10 µM.
Assay [3] deals with Tyrosine-protein kinase SYK (Homo sapiens) (UniProt P43405). The settings on record: at 10 µM.
The target in assay [4] is T2, Serine/threonine-protein kinase TAO1 (Homo sapiens) (UniProt Q7L7X3).
T2 sequence (whole entry): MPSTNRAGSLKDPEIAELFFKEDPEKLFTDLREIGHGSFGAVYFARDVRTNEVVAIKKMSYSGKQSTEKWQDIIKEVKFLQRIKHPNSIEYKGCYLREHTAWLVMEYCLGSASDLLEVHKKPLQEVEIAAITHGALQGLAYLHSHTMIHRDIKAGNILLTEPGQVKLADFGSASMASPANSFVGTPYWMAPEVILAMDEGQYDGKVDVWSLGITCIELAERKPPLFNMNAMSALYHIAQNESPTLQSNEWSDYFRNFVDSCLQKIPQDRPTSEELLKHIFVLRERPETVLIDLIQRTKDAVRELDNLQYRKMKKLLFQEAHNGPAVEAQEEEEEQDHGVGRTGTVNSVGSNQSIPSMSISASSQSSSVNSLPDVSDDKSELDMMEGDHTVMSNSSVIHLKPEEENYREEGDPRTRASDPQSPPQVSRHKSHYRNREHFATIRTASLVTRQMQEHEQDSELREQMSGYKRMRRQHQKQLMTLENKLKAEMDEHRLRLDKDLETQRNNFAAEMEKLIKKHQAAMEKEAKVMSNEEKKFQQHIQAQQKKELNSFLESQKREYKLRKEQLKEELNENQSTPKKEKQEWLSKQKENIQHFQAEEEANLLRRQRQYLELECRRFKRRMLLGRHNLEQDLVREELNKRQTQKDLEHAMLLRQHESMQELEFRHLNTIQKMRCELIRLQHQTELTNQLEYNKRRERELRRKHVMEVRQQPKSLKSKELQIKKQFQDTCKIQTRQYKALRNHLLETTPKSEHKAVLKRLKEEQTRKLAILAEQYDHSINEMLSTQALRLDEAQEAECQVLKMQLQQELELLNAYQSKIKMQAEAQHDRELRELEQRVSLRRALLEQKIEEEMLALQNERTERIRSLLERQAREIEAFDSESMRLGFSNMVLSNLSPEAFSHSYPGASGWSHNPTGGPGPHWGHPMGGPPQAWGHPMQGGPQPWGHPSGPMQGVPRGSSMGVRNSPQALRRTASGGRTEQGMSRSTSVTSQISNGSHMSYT
As to conditions: at 1 µM.

The target of assay [5] is T3, Serine/threonine-protein kinase TAO2 (Homo sapiens) (UniProt Q9UL54).
T3 sequence (whole entry): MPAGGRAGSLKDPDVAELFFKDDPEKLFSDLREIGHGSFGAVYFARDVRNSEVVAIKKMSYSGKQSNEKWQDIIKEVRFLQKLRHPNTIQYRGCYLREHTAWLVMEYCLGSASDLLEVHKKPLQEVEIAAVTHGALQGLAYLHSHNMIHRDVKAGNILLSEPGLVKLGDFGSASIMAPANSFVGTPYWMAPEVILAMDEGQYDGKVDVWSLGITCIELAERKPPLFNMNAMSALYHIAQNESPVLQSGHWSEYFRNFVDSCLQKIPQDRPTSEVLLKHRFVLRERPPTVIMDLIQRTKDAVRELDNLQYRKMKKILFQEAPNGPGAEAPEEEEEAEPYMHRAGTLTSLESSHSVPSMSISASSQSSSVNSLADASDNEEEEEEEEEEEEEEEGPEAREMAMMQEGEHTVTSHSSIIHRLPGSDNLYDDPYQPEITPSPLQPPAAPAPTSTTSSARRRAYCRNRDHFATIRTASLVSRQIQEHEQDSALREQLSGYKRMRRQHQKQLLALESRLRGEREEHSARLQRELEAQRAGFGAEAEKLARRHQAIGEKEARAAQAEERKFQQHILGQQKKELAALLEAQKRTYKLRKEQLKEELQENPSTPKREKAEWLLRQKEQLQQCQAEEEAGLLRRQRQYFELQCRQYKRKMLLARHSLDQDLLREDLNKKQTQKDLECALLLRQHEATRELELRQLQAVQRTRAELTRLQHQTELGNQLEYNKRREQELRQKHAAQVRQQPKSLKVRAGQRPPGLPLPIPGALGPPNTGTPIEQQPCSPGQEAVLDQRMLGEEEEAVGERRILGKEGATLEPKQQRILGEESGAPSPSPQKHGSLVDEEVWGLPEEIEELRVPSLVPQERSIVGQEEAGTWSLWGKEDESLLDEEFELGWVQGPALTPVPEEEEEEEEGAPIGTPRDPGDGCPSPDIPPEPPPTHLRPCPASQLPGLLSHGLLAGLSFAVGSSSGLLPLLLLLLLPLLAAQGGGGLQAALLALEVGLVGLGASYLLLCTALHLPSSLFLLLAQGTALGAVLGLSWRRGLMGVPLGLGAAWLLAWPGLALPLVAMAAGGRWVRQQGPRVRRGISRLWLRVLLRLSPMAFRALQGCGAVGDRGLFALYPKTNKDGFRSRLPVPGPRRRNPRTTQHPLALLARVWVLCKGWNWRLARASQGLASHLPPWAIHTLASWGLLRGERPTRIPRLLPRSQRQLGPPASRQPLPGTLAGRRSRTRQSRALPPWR
The settings on record: at 1 µM.

The target in assay [6] is T3, Serine/threonine-protein kinase TAO2 (Homo sapiens). The settings on record: at 10 µM.
Assay [7] concerns the target T4, Serine/threonine-protein kinase TAO3 (Homo sapiens) (UniProt Q9H2K8).
T4 sequence (whole entry): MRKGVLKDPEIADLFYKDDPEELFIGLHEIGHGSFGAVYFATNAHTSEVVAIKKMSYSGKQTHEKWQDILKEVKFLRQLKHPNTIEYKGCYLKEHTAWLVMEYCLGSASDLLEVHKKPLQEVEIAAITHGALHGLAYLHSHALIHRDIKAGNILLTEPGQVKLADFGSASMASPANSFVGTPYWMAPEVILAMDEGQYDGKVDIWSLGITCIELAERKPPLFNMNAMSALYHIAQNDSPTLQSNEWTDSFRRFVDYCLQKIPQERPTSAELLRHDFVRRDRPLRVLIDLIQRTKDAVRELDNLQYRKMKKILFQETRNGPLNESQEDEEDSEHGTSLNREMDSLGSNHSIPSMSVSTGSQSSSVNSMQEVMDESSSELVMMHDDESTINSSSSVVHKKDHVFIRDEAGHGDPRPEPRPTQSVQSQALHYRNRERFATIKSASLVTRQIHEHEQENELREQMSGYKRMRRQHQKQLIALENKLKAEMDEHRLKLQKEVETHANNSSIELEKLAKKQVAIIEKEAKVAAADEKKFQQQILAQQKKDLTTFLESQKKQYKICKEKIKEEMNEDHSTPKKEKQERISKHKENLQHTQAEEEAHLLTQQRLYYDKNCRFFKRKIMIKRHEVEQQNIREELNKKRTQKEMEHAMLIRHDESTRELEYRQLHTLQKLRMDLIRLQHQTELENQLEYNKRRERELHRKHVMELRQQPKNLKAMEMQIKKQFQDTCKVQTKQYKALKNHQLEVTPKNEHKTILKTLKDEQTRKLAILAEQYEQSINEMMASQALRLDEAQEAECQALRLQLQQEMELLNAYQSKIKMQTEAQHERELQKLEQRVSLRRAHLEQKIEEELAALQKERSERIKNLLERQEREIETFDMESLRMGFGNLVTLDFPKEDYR
The settings on record: at 1 µM.

Assay [8] addresses T5, TGF-beta receptor type-1 (Homo sapiens) (UniProt P36897).
T5 sequence (whole entry): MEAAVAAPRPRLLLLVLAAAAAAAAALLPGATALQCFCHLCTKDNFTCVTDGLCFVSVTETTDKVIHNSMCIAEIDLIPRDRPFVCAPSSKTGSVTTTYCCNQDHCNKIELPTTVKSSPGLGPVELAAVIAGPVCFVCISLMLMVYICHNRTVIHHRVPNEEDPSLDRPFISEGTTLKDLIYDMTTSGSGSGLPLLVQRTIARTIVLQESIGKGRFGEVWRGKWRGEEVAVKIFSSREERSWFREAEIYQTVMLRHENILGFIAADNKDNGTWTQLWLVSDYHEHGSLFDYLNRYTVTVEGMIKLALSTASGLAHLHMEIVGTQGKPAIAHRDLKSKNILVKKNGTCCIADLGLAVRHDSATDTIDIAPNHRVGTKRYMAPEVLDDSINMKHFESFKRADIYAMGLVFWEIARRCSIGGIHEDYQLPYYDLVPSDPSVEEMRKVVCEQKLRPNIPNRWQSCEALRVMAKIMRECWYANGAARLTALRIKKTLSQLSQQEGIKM
As to conditions: at 1 µM.

Assay [9] addresses T5, TGF-beta receptor type-1 (Homo sapiens). As to conditions: at 10 µM.
The target of assay [10] is Insulin-like growth factor 1 receptor (Homo sapiens) (UniProt P08069). As to conditions: at 1 µM.
For assay [11] the target is unchanged. As to conditions: at 10 µM.
Assay [12] has as its target T6, Inhibitor of nuclear factor kappa-B kinase subunit alpha (Homo sapiens) (UniProt O15111).
T6 sequence (whole entry): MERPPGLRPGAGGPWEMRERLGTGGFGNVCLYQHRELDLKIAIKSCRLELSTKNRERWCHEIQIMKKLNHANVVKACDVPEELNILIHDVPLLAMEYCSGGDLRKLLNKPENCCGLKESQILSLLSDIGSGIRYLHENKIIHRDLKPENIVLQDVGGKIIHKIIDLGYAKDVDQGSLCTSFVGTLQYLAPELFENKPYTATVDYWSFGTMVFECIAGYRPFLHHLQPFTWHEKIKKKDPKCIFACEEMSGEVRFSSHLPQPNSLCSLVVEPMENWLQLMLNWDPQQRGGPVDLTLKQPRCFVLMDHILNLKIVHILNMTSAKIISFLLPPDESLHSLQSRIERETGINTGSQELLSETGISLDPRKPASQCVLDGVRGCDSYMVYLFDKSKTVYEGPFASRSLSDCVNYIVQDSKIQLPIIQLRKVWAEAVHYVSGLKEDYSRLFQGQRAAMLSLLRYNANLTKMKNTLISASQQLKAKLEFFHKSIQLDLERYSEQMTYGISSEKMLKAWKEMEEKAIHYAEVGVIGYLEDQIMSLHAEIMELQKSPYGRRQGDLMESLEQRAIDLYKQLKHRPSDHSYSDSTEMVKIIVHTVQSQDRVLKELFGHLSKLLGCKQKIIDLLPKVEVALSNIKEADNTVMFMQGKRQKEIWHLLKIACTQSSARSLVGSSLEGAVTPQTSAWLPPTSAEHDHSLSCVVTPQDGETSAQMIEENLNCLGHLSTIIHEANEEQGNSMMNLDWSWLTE
As to conditions: at 1 µM.

For assay [13], the target named is T7, Inhibitor of nuclear factor kappa-B kinase subunit beta (Homo sapiens) (UniProt O14920).
T7 sequence (whole entry): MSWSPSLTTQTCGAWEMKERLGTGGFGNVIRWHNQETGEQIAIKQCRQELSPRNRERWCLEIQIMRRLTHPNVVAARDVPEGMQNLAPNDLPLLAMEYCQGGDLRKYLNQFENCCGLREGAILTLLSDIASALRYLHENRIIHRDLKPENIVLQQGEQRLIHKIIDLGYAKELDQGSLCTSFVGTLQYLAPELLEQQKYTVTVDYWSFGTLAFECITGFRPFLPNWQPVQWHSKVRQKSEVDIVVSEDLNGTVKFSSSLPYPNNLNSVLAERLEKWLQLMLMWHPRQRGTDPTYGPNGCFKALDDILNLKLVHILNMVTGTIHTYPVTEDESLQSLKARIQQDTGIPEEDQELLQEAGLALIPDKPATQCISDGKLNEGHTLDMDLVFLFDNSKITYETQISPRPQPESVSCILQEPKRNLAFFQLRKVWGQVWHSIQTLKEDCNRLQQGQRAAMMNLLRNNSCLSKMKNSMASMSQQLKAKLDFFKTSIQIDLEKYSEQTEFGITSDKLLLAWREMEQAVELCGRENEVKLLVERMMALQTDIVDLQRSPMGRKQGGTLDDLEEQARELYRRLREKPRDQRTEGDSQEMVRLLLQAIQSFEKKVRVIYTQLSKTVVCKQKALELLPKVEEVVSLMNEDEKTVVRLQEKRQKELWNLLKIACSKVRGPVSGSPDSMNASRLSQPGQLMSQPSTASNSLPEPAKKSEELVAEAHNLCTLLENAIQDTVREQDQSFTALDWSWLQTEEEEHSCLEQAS
As to conditions: at 1 µM.

Assay [14] addresses T7, Inhibitor of nuclear factor kappa-B kinase subunit beta (Homo sapiens). The settings on record: at 10 µM.
Assay [15] has as its target Insulin receptor (Homo sapiens) (UniProt P06213). As to conditions: at 1 µM.

Usually residual activity stands for the signal under treatment as a percentage of the control signal.

Sequence of Insulin-like growth factor 1 receptor (Homo sapiens) (P08069 31-736 limits assumed): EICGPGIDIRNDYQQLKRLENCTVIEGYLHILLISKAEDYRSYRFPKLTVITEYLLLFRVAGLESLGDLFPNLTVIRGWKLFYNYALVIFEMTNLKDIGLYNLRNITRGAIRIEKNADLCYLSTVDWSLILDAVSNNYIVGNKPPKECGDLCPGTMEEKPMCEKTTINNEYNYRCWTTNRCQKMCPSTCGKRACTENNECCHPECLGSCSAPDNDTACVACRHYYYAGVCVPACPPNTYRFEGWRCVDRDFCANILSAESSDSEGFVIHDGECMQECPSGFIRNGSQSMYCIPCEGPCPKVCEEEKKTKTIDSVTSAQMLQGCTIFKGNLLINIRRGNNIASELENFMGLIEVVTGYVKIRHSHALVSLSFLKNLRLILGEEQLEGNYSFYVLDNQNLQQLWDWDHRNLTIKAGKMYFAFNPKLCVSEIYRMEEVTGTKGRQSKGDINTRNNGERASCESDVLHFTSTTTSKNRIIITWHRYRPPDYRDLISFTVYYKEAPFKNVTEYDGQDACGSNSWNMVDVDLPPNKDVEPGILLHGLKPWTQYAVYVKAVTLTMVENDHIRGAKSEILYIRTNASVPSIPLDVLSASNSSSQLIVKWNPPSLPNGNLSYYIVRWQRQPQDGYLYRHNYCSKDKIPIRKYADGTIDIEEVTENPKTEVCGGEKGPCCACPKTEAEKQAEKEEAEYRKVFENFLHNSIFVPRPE
Sequence of Insulin-like growth factor 1 receptor (Homo sapiens) (P08069 741-1367 limits assumed): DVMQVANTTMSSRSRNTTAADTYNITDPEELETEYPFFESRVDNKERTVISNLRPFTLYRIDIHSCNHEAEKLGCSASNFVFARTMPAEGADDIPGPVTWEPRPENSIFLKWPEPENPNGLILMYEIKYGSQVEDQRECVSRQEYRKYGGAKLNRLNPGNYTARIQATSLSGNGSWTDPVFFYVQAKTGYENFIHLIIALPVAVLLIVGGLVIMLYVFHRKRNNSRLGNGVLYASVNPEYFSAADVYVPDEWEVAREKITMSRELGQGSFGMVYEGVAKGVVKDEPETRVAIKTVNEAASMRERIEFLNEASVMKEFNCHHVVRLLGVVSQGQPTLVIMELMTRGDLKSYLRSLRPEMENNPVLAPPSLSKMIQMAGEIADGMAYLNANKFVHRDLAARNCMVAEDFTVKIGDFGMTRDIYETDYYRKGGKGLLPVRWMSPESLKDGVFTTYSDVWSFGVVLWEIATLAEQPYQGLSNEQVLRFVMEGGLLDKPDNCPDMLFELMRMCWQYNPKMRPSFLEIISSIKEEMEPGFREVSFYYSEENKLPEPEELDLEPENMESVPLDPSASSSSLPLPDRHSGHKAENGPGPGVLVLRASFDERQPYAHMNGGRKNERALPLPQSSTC
Sequence of Insulin receptor (Homo sapiens) (P06213 28-758 limits assumed): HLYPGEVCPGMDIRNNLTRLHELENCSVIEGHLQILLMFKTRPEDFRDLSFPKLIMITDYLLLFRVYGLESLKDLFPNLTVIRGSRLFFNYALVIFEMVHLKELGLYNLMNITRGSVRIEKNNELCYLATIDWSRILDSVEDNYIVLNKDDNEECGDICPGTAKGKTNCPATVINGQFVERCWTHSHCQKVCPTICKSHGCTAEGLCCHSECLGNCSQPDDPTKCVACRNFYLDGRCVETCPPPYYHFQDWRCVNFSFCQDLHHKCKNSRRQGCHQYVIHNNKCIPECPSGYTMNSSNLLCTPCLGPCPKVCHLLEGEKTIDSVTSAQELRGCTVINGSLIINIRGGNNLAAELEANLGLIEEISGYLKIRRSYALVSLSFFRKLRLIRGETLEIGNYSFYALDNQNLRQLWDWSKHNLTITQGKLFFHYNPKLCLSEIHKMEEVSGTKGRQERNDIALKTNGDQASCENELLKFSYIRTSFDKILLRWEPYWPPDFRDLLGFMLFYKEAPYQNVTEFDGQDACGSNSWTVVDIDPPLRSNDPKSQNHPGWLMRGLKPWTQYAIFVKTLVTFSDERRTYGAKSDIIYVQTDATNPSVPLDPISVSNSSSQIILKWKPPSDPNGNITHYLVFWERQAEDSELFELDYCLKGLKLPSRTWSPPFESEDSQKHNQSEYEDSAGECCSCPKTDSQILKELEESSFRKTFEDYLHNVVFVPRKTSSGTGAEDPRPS
Sequence of Insulin receptor (Homo sapiens) (P06213 763-1382 limits assumed): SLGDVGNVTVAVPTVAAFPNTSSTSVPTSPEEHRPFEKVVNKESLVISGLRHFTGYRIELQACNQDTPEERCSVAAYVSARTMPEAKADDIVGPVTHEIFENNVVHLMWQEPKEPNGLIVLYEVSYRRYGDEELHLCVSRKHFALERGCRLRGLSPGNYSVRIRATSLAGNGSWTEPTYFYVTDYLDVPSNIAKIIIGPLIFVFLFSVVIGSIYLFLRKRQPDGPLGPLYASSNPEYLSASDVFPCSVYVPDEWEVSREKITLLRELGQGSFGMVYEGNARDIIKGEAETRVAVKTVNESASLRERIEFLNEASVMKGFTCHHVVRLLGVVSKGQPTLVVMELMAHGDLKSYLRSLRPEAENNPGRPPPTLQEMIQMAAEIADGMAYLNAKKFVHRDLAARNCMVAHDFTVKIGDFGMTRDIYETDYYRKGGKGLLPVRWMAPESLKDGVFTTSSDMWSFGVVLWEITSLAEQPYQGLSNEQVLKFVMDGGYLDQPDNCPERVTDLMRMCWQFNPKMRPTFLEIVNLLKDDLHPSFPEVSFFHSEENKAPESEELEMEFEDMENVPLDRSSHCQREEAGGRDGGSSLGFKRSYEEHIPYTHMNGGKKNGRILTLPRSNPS

As for `O=c1cc(N2CCOCC2)oc2c(-c3ccccc3)cccc12`, the residual activity in [1] is 68%; in assay [2], 55%.
With `Nc1ncnc2[nH]nc(Nc3ccc(F)cc3)c12`, the residual activity in [3] is 97%; in assay [4], 107%; in [5] it was 102%; in assay [6], 91%; in [7] it was 101%; in assay [1], 77%. The residual activity in assay [2] was 58%; in assay [8] it was 107%; in assay [9] it was 74%; in assay [10], 109%; in [11], 112%; in [12] it was 105%. In addition, the residual activity came to 115% in assay [13], 108% in assay [14] and 141% in assay [15].
